# Bioassay records deposited in PubChem BioAssay by several laboratories.
# Most compounds without a hit are left out; they make up all but 3.9% or so of the library.
# Vc quorum ag: inducers of Vibrio cholerae quorum light production without autoinducers; activation, % at 18.7 µM; V. cholerae BH1578 lux reporter, luminescence, 6 h; AID 588436; 350,000 tested, 0.16% active; in the data active = activation mostly above about 9.7%, no sharp cut-off; inconclusive = no clear call, values can overlap the other calls; inactive = mostly below about 3.7%
# Autofluor counter: counter-screen for toxin protease inhibitors: compound fluorescence | AID 624483 | fluorescence intensity (concentration not given with the values) | compound autofluorescence counterscreen, microsphere flow cytometry; stronger effect = higher value | 360,000 tested, 3.1% active; in the data active = fluorescence intensity above about 16000; inconclusive = no clear call, values can overlap the other calls
# MazF activator: activators of E. coli MazEF toxin-antitoxin RNase | P0AE70 | FAM/BHQ RNA-DNA oligo cleavage fluorescence, 5 h | activation, % at 20 µM | 350,000 tested, 0.32% active; in the data active = activation above about 50%
# BoNT-F LC inh: inhibitors of Botulinum neurotoxin F light chain protease; Multiplex microsphere protease cleavage assay, flow cytometry; inhibition, % at 10 µM; 360,000 tested, 0.22% active; in the data active = inhibition above about 35%, passing the limit was not always enough; inconclusive = no clear call, values can overlap the other calls; also: plate controls were buffer without enzyme for full effect and enzyme alone for no effect
# Anthrax LF prot: blocks Bacillus anthracis lethal factor protease. 360,000 tested, 0.12% active. multiplex microsphere protease cleavage assay, LF. inhibition, % at 10 µM. P15917; also: plate controls were buffer without enzyme for full effect and enzyme alone for no effect
# BoNT A protease: inhibitors of Botulinum neurotoxin A light chain protease; multiplex microsphere protease substrate cleavage, flow cytometry; inhibition, % at 10 µM; 360,000 tested, 0.17% active; also: plate controls were buffer without enzyme for full effect and enzyme alone for no effect
# BoNT-A LC CP1: inhibitors of Botulinum neurotoxin A light chain protease; shares compounds with BoNT-F LC inh; multiplex microsphere protease assay, flow cytometry; inhibition, % at 10 µM; 720 tested, 3% active; AID 602139; in the data active = inhibition above about 32%
# BoNTF LC inh 1: blocks botulinum neurotoxin F light chain protease | shares compounds with BoNT-F LC inh | inhibition, % at 10 µM | 720 tested, under 10 active | multiplex microsphere protease cleavage assay, flow cytometry | AID 602140; call rule not given here
# Anthrax LF CP1: Bacillus anthracis lethal factor protease inhibition; inhibition, % at 10 µM; 720 tested, under 10 active; shares compounds with BoNT-F LC inh; multiplex microsphere protease cleavage assay, LF; call rule not given here
# BoNT-A LC CP2: blocks botulinum neurotoxin A light chain protease | shares compounds with BoNT A protease | multiplex microsphere protease cleavage assay, flow cytometry | inhibition, % at 10 µM | 150 tested, 10% active; in the data active = inhibition above about 24%
# LF protease CP2: Bacillus anthracis lethal factor protease inhibition | shares compounds with BoNT A protease | multiplex microsphere protease cleavage assay | inhibition, % at 10 µM | 150 tested, 7% active; in the data active = inhibition above about 25%
# BoNTF LC inh 2: inhibitors of botulinum neurotoxin F light chain protease; inhibition, % at 10 µM; 150 tested, 7% active; multiplex microsphere protease cleavage assay, flow cytometry; shares compounds with BoNT A protease; in the data active = inhibition above about 25%
# Numbers without * were called inactive; i = inactive; ? = inconclusive; nt = not tested or not shown. Rule as the data show it, unless noted: active = inhibition above about 30%; inconclusive = no clear call, values can overlap the other calls; inactive = below that.
SMILES,Vc quorum ag,Autofluor counter,MazF activator,BoNT-F LC inh,Anthrax LF prot,BoNT A protease,BoNT-A LC CP1,BoNTF LC inh 1,Anthrax LF CP1,others
O=C(CCCNS(=O)(=O)c1ccc(Cl)c(Cl)c1)NCCc1ccccn1,1,4682,10,-13,1,-1,nt,nt,nt,
Cc1ccc(S(=O)(=O)N(CC(=O)Nc2ccc(C)cc2C)C(=O)N2CCN(C)CC2)cc1,-1,4848,1,3,5,3,nt,nt,nt,
COc1cccc(C(=O)NCc2ccc3c(c2)cc(C)n3C)c1,i,1285,6,-83,-50,75*,3,-3,-1,
Cc1cc(C)c(S(=O)(=O)Nc2nccs2)c(C)c1,-1,3734,6,?,-1,2,nt,nt,nt,
COc1ccc(-c2nc3c(Cl)cc(C(F)(F)F)cn3c2Cc2ccsc2)cc1OC,nt,5804,nt,-1,-5,3,nt,nt,nt,BoNT-A LC CP2=15;LF protease CP2=-2;BoNTF LC inh 2=13
CCc1cc2cccc(C)c2nc1SCC(=O)NC1CCCC1,i,3309,11,37*,4,-1,1,-3,-2,
Clc1nnc(NC2CCCCC2)c(Cl)c1Cl,3,3798,-7,-1,-5,0,nt,nt,nt,
CCN(CC)CCOCCn1c(C)ccc1C,i,?,-4,2,-3,-1,nt,nt,nt,
Cc1cc(Cl)cc2c1NC(=O)[C@]21[C@@H]2C(=O)N(Cc3ccccc3)C(=O)[C@@H]2[C@@H]2CCCN21,i,3642,0,-10,0,2,nt,nt,nt,
COc1ccc(CNC(=O)C2CCN(C(=O)c3ccc(-c4ccccc4)cc3)CC2)cc1,0,3412,-1,-21,32*,-1,0,-5,0,
CCOc1ccc(OCCOCCNCCOC)cc1,0,2724,-1,41*,1,4,0,5,-2,
N#Cc1cccc(C(c2nnnn2C2CCCC2)N2CCCCCC2)c1 (centres undefined),i,3317,-1,32,-3,0,2,2,3,
CCc1nc2c(OCc3cccc(Cl)c3)cccn2c1N(C)C(=O)c1ccc(OC)cc1,-1,3954,nt,-1,-2,0,nt,nt,nt,
CCOC(=O)N1CCN(S(=O)(=O)N2CCCC(C(=O)NCCc3ccc(OC)c(OC)c3)C2)CC1 (centres undefined),-1,5030,-7,9,1,2,nt,nt,nt,
CCOC(=O)C1CCN(C(c2cc3c(C)ccc(C)c3[nH]c2=O)c2nnnn2C2CCCCC2)CC1 (centres undefined),21,38836*,-6,109*,10,15,1,-3,0,
CN(CC(=O)Nc1ccc(F)cc1)C(=O)COC(=O)Cc1cccs1,4,?,10,40*,-1,4,1,-1,-2,
O=C(NC1CCCc2ccccc21)C1CCCC1 (centres undefined),0,4522,8,?,33*,-8,0,-2,-4,
Cc1cc(C)nc(NS(=O)(=O)c2ccc(N)cc2)n1,4,5634,5,-8,-6,-1,nt,nt,nt,
O=C(CCn1ccnc1)Nc1ccc2ccccc2c1,i,4229,-2,38*,1,7,0,-3,-1,
COc1ccc(C(=O)NCc2ccc3c(c2)cc(C)n3C)cc1OC,-1,1632,0,-47,-1,92*,-1,-7,2,
CCOc1ccccc1C=C1SC(=S)N(CC)C1=O,i,3880,0,2,3,2,nt,nt,nt,
O=C(CSc1nc2cc(Cl)ccc2s1)NCC1CCCO1 (centres undefined),4,2787,-9,-5,0,0,nt,nt,nt,
